Source: PubChem BioAssay AID588525 (Broad Institute, 2011)
Results with a measured potency or affinity are listed apart. Records with an inconclusive call do not appear. Active and inactive are the calls of the source. No rule for the calls is given here.

Each compound was assayed against DNA topoisomerase I (Yersinia pestis CO92) (UniProt A0A2S9PM60) (assay: Yersinia topoisomerase I cleavage product accumulation – biochemical, Y. pestis CO92, cherry-pick, dose response (AID 588525)). Details: purified Y. pestis Topo-I, plate reader; series mostly up to 38 µM.
Sequence of DNA topoisomerase I (Yersinia pestis CO92) (A0A2S9PM60 1-871): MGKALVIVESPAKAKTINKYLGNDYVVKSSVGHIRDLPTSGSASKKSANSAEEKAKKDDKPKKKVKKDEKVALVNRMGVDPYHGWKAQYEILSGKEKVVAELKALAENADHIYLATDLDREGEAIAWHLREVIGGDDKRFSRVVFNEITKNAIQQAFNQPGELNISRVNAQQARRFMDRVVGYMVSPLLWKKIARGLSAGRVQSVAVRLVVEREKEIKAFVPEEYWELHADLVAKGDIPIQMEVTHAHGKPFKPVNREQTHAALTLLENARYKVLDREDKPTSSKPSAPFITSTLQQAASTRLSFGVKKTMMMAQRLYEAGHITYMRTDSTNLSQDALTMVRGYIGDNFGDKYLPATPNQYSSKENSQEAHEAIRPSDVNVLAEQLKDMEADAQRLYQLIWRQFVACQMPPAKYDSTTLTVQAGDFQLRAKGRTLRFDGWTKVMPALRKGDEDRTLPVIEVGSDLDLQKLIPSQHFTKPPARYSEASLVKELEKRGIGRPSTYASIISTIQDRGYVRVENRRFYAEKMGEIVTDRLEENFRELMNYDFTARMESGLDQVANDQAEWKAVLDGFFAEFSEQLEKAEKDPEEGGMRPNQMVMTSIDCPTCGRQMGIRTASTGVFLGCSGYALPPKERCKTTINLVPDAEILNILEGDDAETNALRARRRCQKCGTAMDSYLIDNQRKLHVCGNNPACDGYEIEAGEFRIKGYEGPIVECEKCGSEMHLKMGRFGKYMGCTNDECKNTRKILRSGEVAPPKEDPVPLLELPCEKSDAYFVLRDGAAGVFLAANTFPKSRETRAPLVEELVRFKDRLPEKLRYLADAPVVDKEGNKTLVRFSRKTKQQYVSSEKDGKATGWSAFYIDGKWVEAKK

Structure (SMILES)	outcome	activity (cleavage complex accumulation)
CC1CCN(c2oc(Cc3cccc4ccccc34)nc2C#N)CC1	inactive	
CCCCCCCCN1[C@@H](CC(C)=O)c2cc(C(F)(F)F)ccc2S1(=O)=O	inactive	
COC(=O)c1ccc(C2C(Oc3ccc(OC)cc3)C(=O)N2CCc2ccc(F)cc2)cc1 (centres undefined)	inactive	
COc1ccccc1C(=O)NCCC(=O)N1CC=C(c2ccccc2)CC1	inactive	
CC(=O)c1ccccc1OCc1ccc(C(=O)c2ccccc2)cc1	inactive	
Cc1ccc2c(Cl)c(C)c(N3CCCCC3)nc2n1	inactive	
COc1ccc(C2CC(c3ccccc3)=NN2C(=O)COC(=O)c2cccc(S(=O)(=O)N3CCOCC3)c2)cc1 (centres undefined)	inactive	
CCCCC(CC)COC(=O)c1ccccc1C(=O)OCC(CC)CCCC (centres undefined)	inactive	
Cc1cc(NC(=O)C(C)SCC(=O)N(C)CC(=O)Nc2ccc(F)cc2)no1 (centres undefined)	inactive	
C#CCN(C[C@@H](CC(C)C)NC(=O)OC(C)(C)C)S(=O)(=O)c1ccc(Br)cc1F	inactive	
O=C(NCC1(c2ccccc2)CCCC1)C1(c2ccccc2)CCCC1	inactive	
CSc1ccccc1NC(=O)COC(=O)c1ccccc1Cc1ccccc1	inactive	
O=C(NCCn1cc(SCc2ccccc2)c2ccccc21)c1ccccc1F		26.2% [at 5 µM] (inactive)
O=C(OCc1ccccc1)N1CCC2CC1c1c(Cl)cccc12 (centres undefined)	inactive	
Cc1ccc(CSc2nc3c(c(N(C)C)n2)CCCC3)cc1	inactive	
O=C(Cc1ccccc1)CC(CC(=O)c1ccccc1)c1ccccc1 (centres undefined)	inactive	
Cc1ccccc1OCC(=O)Nc1ccccc1N1CCCCC1	inactive	
CCCCN1CC(COCc2ccccc2)Oc2cccc(F)c2S1(=O)=O (centres undefined)	inactive	
CCCCOC(=O)Nc1nnc(/C=C/c2ccc(OC)cc2)s1	inactive	
O=C(COC(=O)CCC1CCCC1)Nc1ccccc1Sc1ccccc1	inactive	
O=C(COc1c(Cl)cccc1Cl)Nc1ccccc1N1CCCC1	inactive	
CC(C)OC(=O)C(C)(C)Oc1ccc(C(=O)c2ccc(Cl)cc2)cc1	inactive	
CCCCn1c(C)cc(C)c(S(=O)(=O)c2ccccc2C)c1=O	inactive	
C[C@H]1CCC(=O)N([C@H](CSc2ccccc2)Cc2ccccc2)CC1	inactive	
